Assay results reported in the supplement of paper PMC4166925.
± gives the standard deviation of the averaged measurements. Whole data set: some 33,000 sequences, median “E-score (dimensionless, -0.5 to 0.5)” near -0.046, cut for the highest 2% near 0.36. For the sample, the highest values were picked, then their nearest neighbours and some sequences at random.

system: T1, SpTbr T-box DNA-binding domain (GST fusion); assay: PBM E-score of 8-mer (E-score (dimensionless, -0.5 to 0.5)); Tbr is Tbrain of the sea star Patiria miniata (Pm) or the sea urchin Strongylocentrotus purpuratus (Sp); higher = stronger binding preference; conditions: the construct has about 5 more residues each side
T1 sequence: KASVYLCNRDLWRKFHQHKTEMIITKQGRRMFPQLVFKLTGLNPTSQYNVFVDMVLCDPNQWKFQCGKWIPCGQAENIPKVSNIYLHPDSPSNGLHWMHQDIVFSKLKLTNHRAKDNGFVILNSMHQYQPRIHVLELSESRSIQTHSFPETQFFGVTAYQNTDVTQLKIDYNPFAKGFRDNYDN
Summary of the method: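 Universal Agilent oligonucleotide arrays, made double-stranded by primer extension, were incubated with 200 nM GST-fused Tbr T-box DNA-binding domain in PBS (pH 7.5). The protein was expressed in BL21 E. coli at 20 °C and purified by glutathione affinity chromatography. After scanning and quantification, the Universal PBM Analysis Suite assigned an enrichment E-score to each ungapped 8-mer, averaged over duplicate arrays.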

Sequence	PBM E-score of 8-mer
ATTCTCAC	0.415 ± 0.015
AGTGCGTA	0.0849 ± 0.013
GGTGTTAA	0.472 ± 0.0062
CCTGACCC	-0.133 ± 0.084
ATGGTGTC	0.392 ± 0.005
AACACCGA	0.228 ± 0.03
GAAGGTGA	0.348 ± 0.035
GAGTGCGA	0.411 ± 0.021
CCCCCCCC	-0.0653 ± 0.059
ACTTGAGG	-0.00245 ± 0.078
GTGATCAA	0.144 ± 0.022
GGGTGATA	0.253 ± 0.0088
CGAAGTAC	-0.169 ± 0.067
CCAGAAGC	-0.0847 ± 0.077
ATTTAAAT	-0.06656 ± 0.00039
GCTAACAA	0.293 ± 0.03
ACGATGGA	-0.0806 ± 0.066
AGTTGCGC	0.13 ± 0.063
CTGAGAAA	-0.0469 ± 0.13
GTAGAAAA	-0.0889 ± 0.057
ATACAGAC	-0.0432 ± 0.019
CACCTCTC	0.421 ± 0.022
CGTGAGAC	0.2491 ± 0.0021
ATTGCGAC	-0.0335 ± 0.048
AGTTGTCA	0.393 ± 0.016

Sequence	PBM E-score of 8-mer
ACAGGTTA	0.257 ± 0.043
CACGTTGC	0.101 ± 0.025
GGTGTCTA	0.292 ± 0.0045
ACACCCCC	0.363 ± 0.015
AAGCTATA	-0.0728 ± 0.05
AACCTTCA	-0.0641 ± 0.013
GTCGCGAA	0.372 ± 0.025
AAGGTGAG	0.445 ± 0.014
GCGTGCCA	0.128 ± 0.01
AACCATGG	-0.0415 ± 0.0021
ACCCCCTG	0.0826 ± 0.062
CTCGCGCA	0.248 ± 0.021
GTTCACGA	0.275 ± 0.0011
CACCCCCG	0.234 ± 0.018
CCTCGTTC	0.0141 ± 0.013
CAGTCCAC	0.192 ± 0.026
CTAACTAG	0.0135 ± 0.086
ACCTGCCT	0.00297 ± 0.084
CCTCGCAA	0.102 ± 0.077
CGCGCGCC	0.173 ± 0.064
TCTCGAAA	-0.0659 ± 0.035
ATTTACCG	-0.131 ± 0.054
ATCTGTAG	-0.206 ± 0.018
AGTATCGC	0.185 ± 0.0083
AGTGTTAG	0.3895 ± 0.00056

Sequence	PBM E-score of 8-mer
GTTGTGAA	0.4 ± 0.015
AACACCCT	0.4 ± 0.0049
AGGTGAAA	0.266 ± 0.045
GCGACAAC	0.369 ± 0.007
GCGCACCA	0.00307 ± 0.052
ATGACAAC	0.222 ± 0.017
ATGCATCA	0.0819 ± 0.023
ATTGCACA	0.121 ± 0.053
AACGCATA	0.0089 ± 0.0093
TATTCGGA	-0.284 ± 0.034
GTATGCAC	0.0616 ± 0.043
AGCGTCAC	0.3328 ± 0.0021
ACACCTGT	0.4669 ± 0.0038
ATTGAAGG	-0.0895 ± 0.13
AACACATA	0.345 ± 0.029
AACCTTGG	-0.0793 ± 0.032
CTCCTCTC	0.0391 ± 0.091
CGTTGGGA	-0.121 ± 0.024
AAAGCAAA	0.00628 ± 0.091
TAGTGGGA	-0.0317 ± 0.03
ACTAACAA	0.152 ± 0.039
CTTGACAA	0.323 ± 0.011
ACCAGCTA	-0.0508 ± 0.0037
CTTCTGCA	0.00227 ± 0.035
CTGACAAC	0.259 ± 0.018

Sequence	PBM E-score of 8-mer
AATAGGTG	0.374 ± 0.03
TACTCACA	0.371 ± 0.0028
CGTTCACC	0.0843 ± 0.012
CGCATGGC	-0.0354 ± 0.028
CACGCCTC	0.395 ± 0.032
CCCGACAA	0.154 ± 0.02
GAACGCCC	0.138 ± 0.0086
AAAGTGAA	-0.017 ± 0.029
ACTCTTCG	0.113 ± 0.071
GCGTGCTA	0.21 ± 0.019
CATGAATC	0.0324 ± 0.072
ACGTGGGG	-0.127 ± 0.012
CGTTGTTC	-0.116 ± 0.067
CACACGTG	0.383 ± 0.0078
CAACACGG	0.0142 ± 0.003
AACACTTG	0.3953 ± 0.0019
CCGTGAAC	0.353 ± 0.0099
CCATAAGG	-0.0717 ± 0.0012
CATTCACG	0.238 ± 0.024
AGGTCTTA	-0.0667 ± 0.12
GATCACGC	0.359 ± 0.037
CTGGGGAA	0.00742 ± 0.052
GGGTGTTA	0.463 ± 0.0026
AGGTAGCG	0.143 ± 0.04
CCAGGTGA	0.306 ± 0.012

Sequence	PBM E-score of 8-mer
GGACTTGA	-0.12 ± 0.047
CCCCTTAG	-0.184 ± 0.068
CGCGAAAA	0.347 ± 0.04
TAAGGCTA	-0.149 ± 0.077
AAACATTC	-0.0068 ± 0.0056
CGGACAAA	-0.0576 ± 0.039
CGATGTCA	0.1339 ± 0.00055
CCCGCCTA	-0.0474 ± 0.13
CGCTACCA	0.271 ± 0.0082
ACACCACG	0.332 ± 0.018
CCTGTGAC	0.263 ± 0.011
AAAGCAGT	-0.167 ± 0.049
AATGGCTG	-0.183 ± 0.012
CGACCCGA	-0.0816 ± 0.051
CACACTGA	0.235 ± 0.0071
CCTGCCTC	0.0708 ± 0.019
AGTGTCAT	0.405 ± 0.017
CAAGTGCC	0.266 ± 0.0062
ATCCTGCC	-0.182 ± 0.054
AAAGTGGT	0.00031 ± 0.043
AACGTTAT	0.0135 ± 0.06
CTACTGTC	0.1 ± 0.024
ACCGTCCG	-0.0723 ± 0.023
GTGGTGCA	0.0312 ± 0.0088
GACACATC	0.363 ± 0.028

Sequence	PBM E-score of 8-mer
ACTAGGTG	0.403 ± 0.012
GGTCTACA	-0.0571 ± 0.025
CACACTCC	0.402 ± 0.0059
CACGCCCC	0.24 ± 0.013
AATGTCAG	0.0267 ± 0.006
CACACTTA	0.447 ± 0.0064
ATCACAGA	0.102 ± 0.074
CAGACCCA	-0.0355 ± 0.018
ACCACACT	0.328 ± 0.0063
GTGTGTCA	0.346 ± 0.0092
CACACCAG	0.386 ± 0.036
GGGTGCTA	0.397 ± 0.0085
CCTAACAC	0.4165 ± 0.0028
CTTGGAAC	-0.26 ± 0.046
CGCGACCG	0.29 ± 0.031
CTTCACAC	0.4852 ± 0.00088
CAGCGCAG	-0.14 ± 0.069
CATAGAGA	-0.161 ± 0.012
CCGTGAAA	0.245 ± 0.022
AGACACCA	0.251 ± 0.032
AGGCGTGC	0.236 ± 0.052
TACACCTA	0.377 ± 0.0086
AGGCCCGC	-0.15 ± 0.036
AAAGAGGG	-0.0825 ± 0.036
AATCTGAT	-0.25 ± 0.015

Sequence	PBM E-score of 8-mer
ACAAGGTG	0.425 ± 0.0045
CAGCAGAG	-0.0309 ± 0.05
AGAGTGAC	0.145 ± 0.013
GGGCGCGA	0.422 ± 0.031
ACCTAGAA	-0.0152 ± 0.079
ACTGTGAT	0.242 ± 0.0029
ACTGCCTA	-0.14 ± 0.028
AGAGAAAT	-0.0136 ± 0.08
GAGCAAGA	-0.187 ± 0.011
ATACTTGC	0.0754 ± 0.026
CCTGCTAA	0.269 ± 0.031
ATTCTGTC	0.04 ± 0.016
CATGCGCC	-0.226 ± 0.0069
GTGTTAAC	0.4543 ± 0.0026
GGTTGTTA	0.213 ± 0.048
AGACTGAT	-0.168 ± 0.062
CGGCCAAA	-0.0415 ± 0.0054
AAGCGCGA	0.369 ± 0.007
CTTAGCAC	0.364 ± 0.0057
CGCGCAAC	0.173 ± 0.066
GAAATGGA	-0.101 ± 0.0095
GTGATAAC	0.395 ± 0.0074
CACAGGGG	0.0864 ± 0.031
GCGAGAAC	0.393 ± 0.0087
AGGTGGAG	0.158 ± 0.025

Sequence	PBM E-score of 8-mer
AGGTGCTC	0.012 ± 0.081
AGACCTCT	-0.281 ± 0.035
AACCTCTG	-0.137 ± 0.075
AGCACTGA	0.0628 ± 0.0091
ACTCACAG	0.313 ± 0.011
GCACCTCC	0.396 ± 0.013
AAGTGCGG	0.273 ± 0.027
GCCGACAA	0.161 ± 0.014
GCATTCTA	-0.293 ± 0.06
CTAGCACA	0.271 ± 0.018
GCACCTAC	0.352 ± 0.025
AGTGATAA	0.278 ± 0.067
ATCAATCC	-0.172 ± 0.082
CTCGCACC	0.451 ± 0.016
CATGAGTC	-0.08024 ± 0.00076
CGCGCGAC	0.284 ± 0.015
GAAGTCGA	0.107 ± 0.051
CCACCTAC	0.248 ± 0.043
AACTTGTC	0.355 ± 0.03
ATGCCCGC	0.031 ± 0.012
GCCGTGAC	0.199 ± 0.011
CCAACTCC	-0.0214 ± 0.0039
GCTCTGTA	-0.199 ± 0.025
CTTCGCGA	0.285 ± 0.032
AGTTGACC	-0.106 ± 0.098

Sequence	PBM E-score of 8-mer
CACCTGAC	0.374 ± 0.0049
GCACATCC	0.137 ± 0.0032
AGGAGGGG	0.0237 ± 0.0028
AAGGTGTA	0.394 ± 0.023
AAACACCG	0.155 ± 0.0066
GCTGTCAC	0.326 ± 0.025
CAGAGCAG	-0.246 ± 0.033
TATGAACA	-0.0802 ± 0.022
ATCGCGCC	0.4021 ± 0.0011
CTGGCCCC	-0.113 ± 0.035
ACGACACT	0.257 ± 0.0054
ACACAGTA	0.116 ± 0.02
CAGCGCAA	-0.0911 ± 0.0026
CCGACACG	0.253 ± 0.034
ACGATCTC	0.0369 ± 0.034
CAGATCAG	-0.0587 ± 0.00064
GACAACTC	0.252 ± 0.019
ATACCTAT	-0.0845 ± 0.068
ATGCGCTC	-0.175 ± 0.02
CCGGTGAG	0.089 ± 0.024
GGACACCA	0.183 ± 0.045
CCGCAGAC	-0.143 ± 0.042
ACGCCCAA	-0.049 ± 0.13
ATGCAGAG	-0.18 ± 0.023
GGTGCGGA	0.404 ± 0.023
